PostGolgi ctrl = growth of the yeast control strain, post-Golgi counter-screen | efflux-deficient yeast background strain, growth absorbance A615, 16 h | inhibition, % at 10 µM | 5% of 98,000 active
CYP2C19 inh = human CYP2C19 inhibition. P33261. CYP2C19 Supersomes, luciferin-H EGE luminescence, 30 min. inhibition, % at 5 µM. 21% of 96,000 active;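 active means CYP2C19 inhibition above a set limit at 5 µM in the primary screen, cut at about 50% in these data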
PostGolgi yeast = growth inhibition of a yeast mutant, post-Golgi transport screen; inhibition, % at 10 µM; post-Golgi transport phenotypic cell assay; 0.9% of 98,000 active;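 further: yeast cells grown in 1536-well plates; yeast grown about 18 h at 30C before absorbance read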
CYP2C19 act = activators of human cytochrome P450 2C19. P33261. recombinant CYP2C19, luciferin-H EGE luminescence; active compounds read high; 0 = fully inhibited enzyme, 1 = untreated enzyme. activation factor at 5 µM. 96,000 tested, under 10 active. AID 1025;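 active means activation factor of at least 2 at 5 µM in the primary screen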
CYP2C9 act = activators of human CYP2C9. recombinant CYP2C9, luciferin-H conversion, luminescence; active compounds read high; factor 1 = untreated enzyme, 0 = blocked. activation factor at 5 µM. 1.4% of 96,000 active. AID 1024;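 active means activation factor of 2 or more for CYP2C9 at a 5 µM dose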
Target sequence (P11712 whole entry, looked up): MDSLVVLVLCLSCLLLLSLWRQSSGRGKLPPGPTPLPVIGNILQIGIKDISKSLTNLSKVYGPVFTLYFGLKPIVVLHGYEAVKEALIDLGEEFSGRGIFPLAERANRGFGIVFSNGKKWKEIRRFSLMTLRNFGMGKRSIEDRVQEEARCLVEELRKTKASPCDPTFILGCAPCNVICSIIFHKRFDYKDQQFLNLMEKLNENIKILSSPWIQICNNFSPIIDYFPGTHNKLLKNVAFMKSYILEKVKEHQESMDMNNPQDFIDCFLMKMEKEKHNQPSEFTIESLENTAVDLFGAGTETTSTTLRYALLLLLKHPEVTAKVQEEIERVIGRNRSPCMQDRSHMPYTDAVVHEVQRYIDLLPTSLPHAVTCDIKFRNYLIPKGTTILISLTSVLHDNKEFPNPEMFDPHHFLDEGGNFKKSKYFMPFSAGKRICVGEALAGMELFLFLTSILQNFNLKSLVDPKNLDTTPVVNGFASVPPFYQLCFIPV
CYP2C9 inhib = blocks human cytochrome P450 2C9 | P11712 | CYP2C9 Supersomes, luciferin-H conversion, luminescence | inhibition, % at 5 µM | 20% of 96,000 active;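 active means blocking of liver enzyme CYP2C9 beyond about 50% at 5 µM, limit read from the data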
Of the large screens only hits and unclear results are named; the others gave an inactive call. The list is not random: actives were taken first. Their share in the collection is about 32%. Unless noted, no stated cut-off is given here; in the data, active means inhibition above about 30%; inactive means the rest.

CC(=O)N1CCc2cc(NS(=O)(=O)c3cccs3)ccc21	CYP2C19 inh 62, CYP2C9 inhib 89
O=C(c1ccc(COc2c(F)c(F)cc(F)c2F)o1)N1CCN(c2ccc(Cl)cc2)CC1	none
N#C/C(=C\c1ccc(F)cc1)c1n[nH]c(Cn2cncn2)n1	CYP2C9 inhib 58
O=C(CSc1nnnn1-c1ccccc1F)Nc1nc2ccccc2s1	none
CCOC(=O)c1ccc(N2CN=C3SCC(=O)N3C2)cc1	none
COc1ccc(N2C(=O)C3CCCN3C2=O)cc1 (stereo unspecified)	none
O=C1CC(c2ccccc2)CC(O)=C1C=NC1CCCC1 (stereo unspecified)	CYP2C19 inh 79.0
O=C1CC(N2CCN(C/C=C/c3ccccc3)CC2)C(=O)N1Cc1cccs1 (stereo unspecified)	CYP2C19 inh 55
O=C(Nc1ccccc1SCC1CSc2nc3ccccc3c(=O)n21)c1cccc(Cl)c1 (stereo unspecified)	none
Cc1cccc(NC(=O)CSc2nnc(CSc3nc(C)cc(C)n3)n2Cc2ccco2)c1	none
NS(=O)(=O)c1ccc(S(=O)(=O)N2CCCC2)cc1	none
Fc1ccc(-c2noc(C3CCN(Cc4cccnc4)CC3)n2)cc1	PostGolgi ctrl 35, PostGolgi yeast 84
COC(=O)C1=C(C)N(C)C(=O)NC1c1ccccc1 (stereo unspecified)	none
COC(=O)NCc1ccc(Cl)c(Cl)c1	CYP2C19 inh 64.3
Cc1nn(C)cc1/C=C1\SC(=S)NC1=O	none
O=C(CSCC(=O)OCn1nnc2ccccc2c1=O)Nc1ccc(Cl)cc1	PostGolgi ctrl 32.1
CCOc1ccc(OCC)c(NC(=O)C2CCN(S(=O)(=O)c3cnc[nH]3)CC2)c1	CYP2C9 inhib 84
CCOc1ccccc1OCCOCCN1CC(C)OC(C)C1 (stereo unspecified)	none
CC1=C(C)CC(C(=O)Nc2cccc(Cl)c2)C(C(=O)O)C1 (stereo unspecified)	CYP2C9 inhib 50.2
Cc1nc2ncnn2c(C)c1CCC(=O)NCCCN1CCN(c2cccc(Cl)c2)CC1	none
CCOC(=O)c1cc(CC)sc1NC(=O)c1ccc(N2CCOCC2)c([N+](=O)[O-])c1	none
O=C1Nc2c(c(=O)[nH]c(=O)n2-c2ccccc2)C(C(F)(F)F)(C(F)(F)F)N1	none
c1ccc2c(c1)[nH]c1nc3nncn3nc12	none
Cc1noc(C)c1COc1ccc(C(=O)OCC(=O)NC23CC4CC(CC(C4)C2)C3)cc1	PostGolgi ctrl 36.7
c1cncc(-c2nn3c(Cn4nnc5ccccc54)nnc3s2)c1	none
COc1ccc(NC(=O)CCN2CCN(S(=O)(=O)c3ccc(Cl)cc3)CC2)cc1	CYP2C19 inh 70.7, CYP2C9 inhib 75.1
Cc1cc2nc(-c3ccc(SCC(=O)Nc4ccc5c(c4)OCCO5)nc3)[nH]c2cc1C	CYP2C9 inhib 78
O=S(=O)(c1ccccc1)C1(S(=O)(=O)c2ccccc2)CCCC1	CYP2C19 inh 98, CYP2C9 inhib 58
CCNC(=O)COc1ccc(S(=O)(=O)Nc2ccccc2)cc1	CYP2C9 inhib 62
COc1cc(Br)c(CC(=O)O)cc1OC	none
CCOC(=O)c1c(N)nn(C(=O)C(C)(C)C)c1-c1ccccc1	none
C=CCNC(=O)c1onc(CSc2cccc3ccccc23)c1C(=O)O	CYP2C19 inh 59, CYP2C9 inhib 94
Cc1cc(C)nc(NC2=NCC(=O)N2CCc2c[nH]c3ccccc23)n1	none
Cc1sc(NC(=O)C2CCCCC2C(=O)O)c(C(N)=O)c1-c1ccc(C(C)(C)C)cc1 (stereo unspecified)	PostGolgi ctrl 30 (no result: CYP2C19 inh, CYP2C19 act, CYP2C9 act, CYP2C9 inhib)
O=CN1CCN(C(=O)c2ccccc2Cl)CC1	none
O=C(CSCc1cccc(Br)c1)N/N=C/c1ccc2c(c1)OCO2	CYP2C9 inhib 55.3
Clc1nc(-c2n[nH]nc2Cl)n[nH]1	none
O=C(NCc1ccco1)/C(=C/c1cccnc1)NC(=O)c1ccco1	none
CC(=O)n1c2c(c3ccccc31)OC(N)=C(C#N)C2c1ccc(C(C)C)cc1 (stereo unspecified)	PostGolgi ctrl 34, CYP2C9 inhib 72

High-throughput results (PubChem)
